Where “and” joins values, the source holds several entries; their conditions need not be identical. Equal entries are not always repeated. In all, about 5,500 compounds went through this assay and about 2,000 (36%) were called active. Another 18% or so got no clear call; they are omitted. No stated cut-off is given here; in the data, active means normalized growth mostly below about 0.91 (no sharp cut-off); inconclusive means no clear call, values can overlap the other calls; inactive means mostly above about 0.92. This is one part of the list.
Experiment: chemical genetic growth profiling, strain panel (AID 1159580);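 further: tested at 20 µM; growth read once vehicle control cultures reached saturation at 30 °C; 1 = growth at the plate median or of vehicle wells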
Conditions: S. cerevisiae deletion strains, growth OD

Measured: normalized growth

COc1ccc(C(=O)c2ccccc2)c(O)c1
active: locus YAL026C, strain drs2, stronger effect = lower value 0.74 | locus YAL030W, strain snc1, stronger effect = lower value 0.841 | locus YBL061C, strain skt5, stronger effect = lower value 0.762 | locus YBR009C, strain hhf1, stronger effect = lower value 0.789 | locus YBR023C, strain chs3, stronger effect = lower value 0.807 | locus YBR171W, strain sec66, stronger effect = lower value 0.769 | locus YBR231C, strain swc5, stronger effect = lower value 0.834 | locus YBR279W, strain paf1, stronger effect = lower value 0.854 | locus YCL011C, strain gbp2, stronger effect = lower value 0.78 | locus YCL016C, strain dcc1, stronger effect = lower value 0.792 | locus YCL061C, strain MRC1, stronger effect = lower value 0.791 | locus YCL069W, strain vba3, stronger effect = lower value 0.779 | locus YCR088W, strain abp1, stronger effect = lower value 0.833 | locus YDL005C, strain med2, stronger effect = lower value 0.903 | locus YDL035C, strain GPR1, stronger effect = lower value 0.855 | locus YDL040C, strain nat1, stronger effect = lower value 0.861 | locus YDL074C, strain BRE1, stronger effect = lower value 0.691 | locus YDL192W, strain arf1, stronger effect = lower value 0.808 | locus YDR001C, strain nth1, stronger effect = lower value 0.863 | locus YDR069C, strain doa4, stronger effect = lower value 0.879 | locus YDR101C, strain arx1, stronger effect = lower value 0.868 | locus YDR137W, strain rgp1, stronger effect = lower value 0.451 | locus YDR159W, strain sac3, stronger effect = lower value 0.671 | locus YDR162C, strain NBP2, stronger effect = lower value 0.671 | locus YDR195W, strain ref2 1.16 [resistant] | locus YDR297W, strain sur2, stronger effect = lower value 0.853 | locus YDR318W, strain mcm21, stronger effect = lower value 0.833 | locus YDR334W, strain swr1, stronger effect = lower value 0.859 | locus YDR335W, strain msn5, stronger effect = lower value 0.758 | locus YDR388W, stronger effect = lower value 0.881 | locus YDR392W, strain spt3, stronger effect = lower value 0.43 | locus YDR502C, strain sam2, stronger effect = lower value 0.804 | locus YEL003W, strain gim4, stronger effect = lower value 0.778 | locus YEL037C, strain rad23, stronger effect = lower value 0.841 | locus YEL061C, strain CIN8 (second series), stronger effect = lower value 0.813 | locus YER015W, strain faa2, stronger effect = lower value 0.752 | locus YER016W, strain bim1, stronger effect = lower value 0.862 | locus YER110C, stronger effect = lower value 0.891 | locus YER111C, strain swi4, stronger effect = lower value 0.797 | locus YER155C, strain BEM2 (second series), stronger effect = lower value 0.24 | locus YER155C, strain BEM2, stronger effect = lower value 0.926 | locus YER167W, strain BCK2, stronger effect = lower value 0.837 | locus YFR010W, strain ubp6, stronger effect = lower value 0.888 | locus YGL078C, strain dbp3, stronger effect = lower value 0.911 | locus YGL086W, strain mad1, stronger effect = lower value 0.828 | locus YGL167C, strain pmr1, stronger effect = lower value 0.772 | locus YGL173C, strain kem1, stronger effect = lower value 0.72 | locus YGL227W, strain vid30, stronger effect = lower value 0.84 | locus YGL240W, strain doc1, stronger effect = lower value 0.609 | locus YGL253W, strain hxk2, stronger effect = lower value 0.686 | locus YGR135W, strain pre9, stronger effect = lower value 0.729 | locus YGR229C, strain SMI1, stronger effect = lower value 0.558 | locus YGR252W, strain gcn5, stronger effect = lower value 0.666 | locus YHR013C, strain ard1, stronger effect = lower value 0.757 | locus YHR027C, strain rpn1, stronger effect = lower value 0.87 | locus YHR079C, strain IRE1 (second series), stronger effect = lower value 0.894 | locus YHR079C, strain IRE1, stronger effect = lower value 0.842 | locus YHR094C, strain hxt1, stronger effect = lower value 0.915 | locus YHR142W, strain chs7, stronger effect = lower value 0.541 | locus YHR200W, strain rpn10, stronger effect = lower value 0.861 | locus YIL066C, strain RNR3, stronger effect = lower value 0.827 | locus YIL125W, strain kgd1, stronger effect = lower value 0.898 | locus YIR030C, strain dcg1, stronger effect = lower value 0.906 | locus YJL092W, strain hpr5, stronger effect = lower value 0.827 | locus YJL095W, strain BCK1 (second series), stronger effect = lower value 0.703 | locus YJL095W, strain BCK1, stronger effect = lower value 0.699 and 0.86 | locus YJL115W, strain asf1, stronger effect = lower value 0.869 | locus YJL129C, strain trk1, stronger effect = lower value 0.649 | locus YJL154C, strain vps35, stronger effect = lower value 0.882 | locus YJL164C, strain tpk1, stronger effect = lower value 0.805 | locus YJL166W, strain qcr8, stronger effect = lower value 0.742 | locus YJL168C, strain set2, stronger effect = lower value 0.913
inactive: locus YAL013W, strain DEP1, stronger effect = lower value 0.914 | locus YAL021C, strain ccr4, stronger effect = lower value 0.918 | locus YBR021W, strain FUR4, stronger effect = lower value 0.975 | locus YBR229C, strain ROT2, stronger effect = lower value 0.956 | locus YCL029C, strain bik1, stronger effect = lower value 0.92 | locus YDL101C, strain DUN1, stronger effect = lower value 0.963 | locus YDL134C, strain PPH21, stronger effect = lower value 0.949 | locus YDL185W, strain tfp1, stronger effect = lower value 0.908 | locus YDR150W, strain NUM1, stronger effect = lower value 0.934 | locus YEL061C, strain CIN8, stronger effect = lower value 0.939 | locus YGL248W, strain PDE1, stronger effect = lower value 0.944 | locus YGR078C, strain PAC10, stronger effect = lower value 0.859 | locus YHR129C, strain ARP1, stronger effect = lower value 0.936 | locus YIL073C, strain SPO22, stronger effect = lower value 0.75 | locus YJL134W, strain LCB3, stronger effect = lower value 0.945 | locus YJL187C, strain SWE1 (second series), stronger effect = lower value 0.943 | locus YJR043C, strain POL32, stronger effect = lower value 0.879 | locus YJR066W, strain TOR1, stronger effect = lower value 0.835
0.755 (active) and 0.874 (inactive): locus YHR030C, strain SLT2, stronger effect = lower value
